Bioassay records: PubChem, several laboratories
An excerpt weighted towards active compounds, which were near 2.4% of everything screened.
WT yeast gro inh: growth inhibition of WT yeast, mitochondrial fusion screen; hit rate 2.1% among 190,000; inhibition, % at 10 µM; AID 1362; mitochondrial fusion phenotypic screen, WT strain; in the data active = inhibition above about 58%; tested in S. cerevisiae
PERK inhibitor: human PERK inhibition, primary cell-based screen | AID 1416 | Q9NZJ5 | hit rate 0.17% among 220,000 | inhibition, % at 5.6 µM | CHO PERK-DD fusion, SEAP luminescence translation reporter;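 active = inhibition above the mean inhibition of all tested compounds plus 3 SD, set separately per screening campaign, cut at about 2.9% in these data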;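 note: PERK kinase domain activated by AP20187 dimerizer at 100 nM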
PKD1 kinase inh: inhibitors of human PKD1 kinase; Q15139; PKD1 kinase fluorescence polarization assay; inhibition, % (test concentration not listed); hit rate 0.056% among 200,000; in the data active = inhibition above about 50%
TNF necrop inh: inhibitors of TNF-alpha induced necroptosis in Jurkat FADD-/- cells; activation (protection from cell death), % at 10 µM; hit rate 0.068% among 220,000; Jurkat FADD-/- TNF necroptosis rescue, ATP luminescence, 24 h; 0 = TNF only, 100 = no-TNF cells;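 active = activation, meaning protection from cell death, of at least 50% relative to plate controls; inactive = activation below 50%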;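 note: necroptosis triggered by 40 ng/mL TNF-alpha added together with compound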
DTT redox prof: compounds producing H2O2 with reducing agent – biochemical, NIH compound library profiling, artefact control for MLSCN library redox annotation, primary screen | DTT-dependent redox cycling H2O2, phenol red/HRP absorbance; 100% = 100 µM peroxide control, 0% = buffer | activation, % at 10 µM | hit rate 0.03% among 200,000 | AID 878;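 active = activation of at least 50% relative to the plate's high and low controls in the primary single-dose screen; inactive = activation below 50%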;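 note: compound incubated with DTT at 0.8 mM final as the reducing agent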
L929 necroptosis: blocks zVAD induced death of L929 cells. L929 zVAD necroptosis rescue, ATP luminescence, 24 h; with zVAD 60 µM. viability rescue, % at 10 µM. hit rate 0.38% among 220,000. AID 1377;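 active = activation, scaled between plate controls, above about 75%, limit read from the data; inactive = activation under that limit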
Hits are given with their value; . = inactive; / = no result given.

SMILES	WT yeast gro inh	PERK inhibitor	PKD1 kinase inh	TNF necrop inh	DTT redox prof	L929 necroptosis
CC(C)CCNC(=O)CN(CC1CCCO1)C(=O)CCC(=O)Nc1ccccn1 (stereo not drawn)	70	.	.	.	.	.
COc1ccccc1/C=C\C=N\n1c(-c2ccc(Cl)cc2)n[nH]c1=S	.	.	.	.	.	.
Cc1ncc([N+](=O)[O-])n1CC(=O)N/N=C/c1ccccc1F	.	.	.	.	.	.
CCCC(C)NC(=S)Nc1cc(C)cc(C)c1 (stereo not drawn)	72.8	.	.	.	.	.
CCOc1ccccc1C(=O)N(C)Cc1cc2ccccc2[nH]c1=O	.	.	.	.	.	.
COc1ccccc1N1CCN(c2nc(C)nc3c2oc2ccccc23)CC1	75	.	.	.	.	.
COc1ccccc1N1CCN(c2ncc(C(=O)N3CCN(c4cccc(Cl)c4)CC3)c3ccccc23)CC1	59	.	.	.	.	.
O=C(O)Cn1c(CC(=O)N2CCCC2)nc2ccccc21	63	.	.	.	.	.
CCOCC(=O)Nc1cc(Cl)c(OC)cc1OC	.	.	.	.	.	.
CC1CCCCC1NC(=S)Nc1ccc(SC(F)F)cc1 (stereo not drawn)	69	.	.	.	.	.
CN(C)CCCn1c(SCC(=O)Nc2nc(-c3cccc(Br)c3)cs2)nc2ccccc2c1=O	/	.	/	.	/	.
CCCn1nnc(NC(=O)c2ccc(-c3cccc(Cl)c3)o2)n1	74	.	.	.	.	.
Cc1ncccc1C(=O)N1CCCC(CNC(=O)C2(c3ccc(Cl)cc3)CC2)C1 (stereo not drawn)	.	.	.	.	.	.
CCOC(=O)c1c(C)[nH]c(C)c1C(=O)CSc1nnc(-c2ccncc2)n1Cc1ccccc1	.	.	.	.	.	.
COc1cc(NC(=O)c2ccc(Cl)cc2Cl)ccc1NC(=O)c1cccs1	/	.	/	.	/	.
COc1cccc(N/C(C)=C/C(=O)c2ccc(Br)cc2)c1	65	.	.	.	.	/
COc1ccc(Br)c(C(=O)NC2CCCC2)c1	.	.	.	.	.	.
Cc1ccc(-n2cc(CN(C)Cc3ncc[nH]3)c(-c3cccc(C)c3)n2)cc1	58.7	.	.	.	.	.
O=C(CSc1nc2ccccc2[nH]1)Nc1nc(-c2cccc(Br)c2)cs1	88	.	.	.	.	.
COC(=O)[C@H]1[C@H]2C[C@@H]3c4[nH]c5cc(OC)ccc5c4CCN3C[C@H]2C[C@@H](OC(=O)c2ccc(N)cc2)[C@@H]1OC	/	.	/	.	/	.
COC(=O)Cc1ccc(N(Cc2ccccc2F)S(=O)(=O)c2ccc(C)cc2)cc1	72.3	.	.	.	.	/
CC1=CC(C)(C)Nc2ccc(OC(=O)CN3C(=O)c4ccccc4C3=O)cc21	.	.	.	.	.	.
Cc1cc(C)nc(NC(=O)/C=C/c2ccccc2Cl)n1	.	.	.	.	.	.
Cc1ccccc1OCc1n[nH]c(=S)n1Cc1ccccc1	73	.	.	.	.	.
N#C/C(=C\c1cccc(NC(=O)c2ccccc2Cl)c1)C(=O)NCCc1ccccc1	84	.	.	.	.	.
SMILES	WT yeast gro inh	PERK inhibitor	PKD1 kinase inh	TNF necrop inh	DTT redox prof	L929 necroptosis
O=C(Nc1nnc(C(F)(F)F)s1)c1ccc(Br)s1	63	.	.	.	.	.
NS(=O)(=O)c1ccc(CNS(=O)(=O)c2cccc3nonc23)cc1	/	.	/	.	/	.
O=c1[nH]c(=S)n(C2CCCCC2)c(O)c1C=NCCN1CCOCC1	/	.	/	.	/	.
c1ccc(-c2nnc(CN3CCN(c4ccccc4)CC3)o2)cc1	.	.	.	.	.	.
CN(Cc1ccccc1)C(=O)c1nc2ccccn2c1CN1CCC(N2CCOCC2)CC1	/	.	/	.	/	.
O=C(CCCC(=O)N/N=C/c1ccccc1C(=O)O)N/N=C/c1ccccc1C(=O)O	/	3.5	/	.	/	.
Cc1c(Cl)cccc1Nc1nc(N)nc(CSc2nc3ccccc3s2)n1	72	.	.	.	.	.
CC(C)CCn1c(=O)c2ccccc2c2ccccc2c1=O	59	.	.	.	.	.
Cc1cccc(C2c3[nH]c4ccccc4c3CCN2C(=O)c2noc3c2CCCC3)n1 (stereo not drawn)	60	.	.	.	.	.
